Records with an inconclusive call do not appear. The list shows a part of the results. Entries that show only a call come without a potency. Calls of active or inactive are those of the source. Calls follow the shape of the dose curve; as a rule, active = well fitted curve in the direction sought with a large enough effect; inconclusive = small, poorly fitted or top-dose-only effect, or another doubt; inactive = no such curve, though single readings can be large; an effect the other way counts as inactive or inconclusive.
Potency is read from the fitted curve at half-maximal effect.

For the first test, the target named is Luciferin 4-monooxygenase (Photinus pyralis) (UniProt P08659). Kind of test: qHTS screen for small molecules that inhibit ELG1-dependent DNA repair: Hit Confirmation in Biochemical Luciferin Assay (AID 624253). The conditions noted are these: purified firefly luciferase, luminescence counter-screen; series mostly up to 57.5 µM. Summed up:
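Biochem luciferin/luciferase assay; substrate + cpd (pintool) + enzyme; luminescence readout, CCD imager.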
For orientation: Quantitative high-throughput screening tests each substance at several concentrations.
For the compound `Cc1ccccc1NC(=O)CSc1nc2ccc(Nc3nc(N4CCOCC4)nc(N4CCOCC4)n3)cc2s1`, the Potency entry was “inactive”.

In the case of `O=C(Nn1c(SCc2ccc([N+](=O)[O-])cc2)nc2ccccc2c1=O)c1ccc(F)cc1`, the Potency was 16.4 µM (active).

For the compound `COc1ccc(NC(=O)C2CCC(CNc3c(N4CCCCC4)c(=O)c3=O)CC2)c(OC)c1` (centres undefined), the Potency result was “inactive”.

Take `COc1ccc(NC(=O)c2sc3nc(C)nc(N4CCN(c5ccccn5)CC4)c3c2C)c(OC)c1`: the Potency entry is “inactive”.

As to `COc1ccc(NC(C)=O)cc1NC(=O)CN1CCN(C2c3ccccc3-c3ccccc32)CC1`, the Potency result was “inactive”.

For the compound `CS(=O)c1ccc(/C=C2\C=Cc3ccccc32)cc1` (centres undefined), the Potency is 1.03 µM (active).

For the compound `Cc1ccc(Nc2nc(N3CCOCC3)nc(N3CCOCC3)n2)cc1Cl`, the Potency result was “inactive”.

Take `O=C(C1CCCN(S(=O)(=O)c2ccccc2)C1)N1CCN(c2ccc(F)cc2)CC1` (centres undefined): the Potency entry was “inactive”.

As for `CC(=O)N1CCc2cc(Br)cc(S(=O)(=O)CCC(=O)Nc3c(C)n(C)n(-c4ccccc4)c3=O)c21`, the Potency result is “inactive”.

In the next test the target is Tumor susceptibility gene 101 protein (Homo sapiens) (UniProt Q99816). Kind of test: qHTS Assay for Iinhibitors of HIV-1 Budding by Blocking the Interaction of PTAP/TSG101: Hit Validation (AID 651600). Also: nearly all actives have a fitted effect of over 70% in size. The conditions noted are these: PTAP peptide/TSG101 UEV interaction, biochemical assay; series mostly up to 57.5 µM. The gist of the method: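 FITC-PTAP peptide (50 nM final) binding to Tsg101 binding domain (10 uM final) was measured by polarization after 20 min at r.t. with compounds, in 10 mM HEPES pH 7.5 buffer with 0.15 M NaCl and 0.01% Tween 20.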
Chain of Tumor susceptibility gene 101 protein (Homo sapiens) (Q99816 whole entry, looked up, the tested form may be a part): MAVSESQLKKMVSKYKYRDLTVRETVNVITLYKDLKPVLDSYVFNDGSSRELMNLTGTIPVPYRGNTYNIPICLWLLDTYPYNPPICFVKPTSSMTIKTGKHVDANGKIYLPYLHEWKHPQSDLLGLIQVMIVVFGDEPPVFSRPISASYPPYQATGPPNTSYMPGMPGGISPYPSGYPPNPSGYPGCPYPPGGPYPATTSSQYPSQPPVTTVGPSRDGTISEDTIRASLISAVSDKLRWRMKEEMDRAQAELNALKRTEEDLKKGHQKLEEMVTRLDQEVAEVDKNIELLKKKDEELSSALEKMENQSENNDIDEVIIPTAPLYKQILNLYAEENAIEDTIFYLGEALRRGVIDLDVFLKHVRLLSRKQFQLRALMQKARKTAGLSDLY
On to `Cc1cc(C)c[n+](-c2[nH]c(=O)sc2/C=N/NC([S-])=Nc2ccccc2)c1`, for which the Potency was 18.3 µM (active).

As to `CCOC(=O)Cn1c(=NC(=O)c2ccc([N+](=O)[O-])s2)sc2ccccc21`, the Potency entry is “inactive”.

`Cn1c(=O)c(NCCc2ccccc2)c2c3c(cccc31)C(=O)c1ccccc1-2`: the Potency was 2.59 µM (active).

With `Cc1ccc(/C=C/C(=O)Nc2ccc(S(=O)(=O)Nc3onc(C)c3C)cc2)cc1`, the Potency entry was “inactive”.

Consider `COc1ccc2c(C=Nc3c(C)n(C)n(-c4ccccc4)c3=O)c(O)n(Cc3ccco3)c(=O)c2c1`, for which the Potency was 29.1 µM (active).

In the case of `Cc1c(C(=O)Nc2cccc(C(F)(F)F)c2)sc2nc3n(c(=O)c12)CCCC3`, the Potency result was “inactive”.

On to `CCOc1cc(/C=C(\C#N)c2nc(-c3cccs3)c(NC(C)=O)s2)ccc1O`, for which the Potency entry is “inactive”.

With `Cc1oc2cc(O)ccc2c(=O)c1-c1nncn1-c1ccccc1`, the Potency is 20.6 µM (active).

As to `Cn1cc(/C=C2\SC(=S)N(NC(=O)c3ccccc3)C2=O)c2ccccc21`, the Potency result is “inactive”.

As for `Cn1c(=O)cc2c3c(c(N4CCCCC4)ccc31)C(=O)c1ccccc1-2`, the Potency entry is “inactive”.

Consider `CCN1CCN(Cc2ccc(NC(=O)Nc3ccccc3OC)cc2)CC1`, for which the Potency entry was “inactive”.

Turning to `COc1ccc(OC)c(NC(=O)CCN2CC(C)CC(C)C2)c1` (centres undefined), the Potency result is “inactive”.

For `Nc1c(C(=O)C2CC2)sc2nc(-c3ccccc3)cc(C(F)(F)F)c12`, the Potency entry was “inactive”.

Regarding `CC1C2C(c3ccccc3)N(C)C(=O)N(C)C2N(C)C(=O)N1C` (centres undefined), the Potency entry is “inactive”.

`O=C1Nc2ccc(F)cc2C12Nc1ccccc1-c1nnc(SCc3ccccc3F)nc1O2` (centres undefined): the Potency entry was “inactive”.

For the compound `CC(=O)N1c2ccccc2C(=O)C1N1CCCCC1` (centres undefined), the Potency entry is “inactive”.

`COC(=O)CNc1c(-c2ccccc2)nc2ccc(Br)cn12`: the Potency result is “inactive”.

Take `CCCN1C(=O)/C(=C/C=C2\N(CC)c3ccccc3C2(C)C)SC1=S`: the Potency was 29.1 µM (active).

Regarding `COc1cc(/C=c2\sc3nc(=O)c(-c4ccccc4)nn3c2=O)ccc1OCCC(C)C`, the Potency result was “inactive”.

Regarding `Cc1c(C(=O)NCc2ccccc2)sc2nc3n(c(=O)c12)CCCCC3`, the Potency entry is “inactive”.

As to `O=c1[nH]nc(-c2ccc(F)cc2)cc1Cc1ccc(F)cc1`, the Potency result was “inactive”.

As for `O=c1oc2c(CN3CCCCC3)c(O)ccc2cc1-c1nc2ccccc2[nH]1`, the Potency is 18.3 µM (active).

In the case of `O=C(Nc1nc2c(s1)CN(Cc1ccccc1)CC2)c1cccc(S(=O)(=O)N2CCc3ccccc32)c1`, the Potency result is “inactive”.

In the case of `CC(=O)Nc1ccc(N=Cc2c(O)ccc3ccccc23)cc1`, the Potency was 29.1 µM (active).

Turning to `CC1(C)CC(=O)C2=C(C1)OC(N)=C(C#N)C2c1cc2c(cc1[N+](=O)[O-])OCO2` (centres undefined), the Potency result is “inactive”.

Source of the values: PubChem BioAssay (NCATS).
